Data taken from PubChem BioAssay.
Active and inactive are the calls of the source. Cut-off read from the data, not from the text of the source: active = inhibition above about 31%; inactive = the rest.

Test: yeast transport mutant growth inhibition pilot in 384-well plates, post-Golgi transport modulator project (AID 636)
Details: absorbance 615 nm, about 18 h, active compounds read high

inhibition, inactive:
COc1ccc(C2=CC(=O)OC3(CCCCC3)O2)cc1 -9.18%
CCCCNC(=O)c1nnn(-c2ccccc2)c1N 4.03%
Cc1ccc(Nc2nc(Oc3ccc(=O)[nH]n3)nc(N(C)C)n2)cc1 -3.7%
CN(C(=O)C1CCOC1)c1nnc(-c2cccnc2)s1 (configuration not stated) -1.23%
NS(=O)(=O)c1cc2c(cc1Cl)NC=NS2(=O)=O 0.13%
COc1cccc(NC(=O)COC(=O)c2cccnc2)c1 -4.93%
CCN=C1SC(CC(=O)Nc2ccccc2OCC)C(=O)N1CC (configuration not stated) -2.05%
O=S(=O)(NC1CCCCC1NS(=O)(=O)c1ccc(F)cc1)c1ccc(F)cc1 (configuration not stated) -4.68%
CCn1cnc2sc(C(=O)Nc3ccc4c(c3)OCO4)c(C)c2c1=O -8%
O=C1C2CCCN2C(c2ccccc2)N1c1ccc(Cl)cc1 (configuration not stated) -4.67%
CNc1nnc(-c2cccc(N(C)C)c2)s1 -4.55%
COC(=O)Cc1c(C)nc2nc[nH]n2c1=O -4.73%
CCC(c1nnc(SCC(=O)Nc2ccc(C(=O)Nc3ccccc3OC)cc2)o1)N(C)C (configuration not stated) -6.3%
CC1Oc2ccccc2N(Cc2ccccc2Cl)C1=O (configuration not stated) -5.34%
CCn1cc(C(=O)O)c(=O)c2ccc(C)nc21 -0.78%
COc1ccccc1NC(=O)Cc1noc(CSc2cc(C)c3ccccc3n2)n1 -4.59%
CC(COc1ccccc1)N(CCCl)Cc1ccccc1 (configuration not stated) -0.65%
